Laboratory results from PubChem BioAssay AID602156 (GNF / Scripps Winzeler lab, 2011).
Screen size: about 5,700 compounds; about 280 (4.9%) were called active. No rule for the calls is given here. These entries were drawn from the full list.

Experiment: Plasmodium liver-stage growth inhibition, dose response, imaging, Malaria Box, P. yoelii, HepG2-A16-CD81EGFP (AID 602156)
Settings: P. yoelii liver stage in HepG2-A16-CD81EGFP

outcome, inactive:
CC(C)CC(NC(=O)C(=Cc1ccco1)NC(=O)c1ccccc1)C(=O)OCc1ccccc1 (stereo unspecified), O=C(CSc1nc2ccccc2[nH]1)Nc1ccc2c(c1)OCO2, CC(C)(C)C1=NN(CC(=O)Nc2ccc3c(c2)OCO3)C(=O)c2cc3ccccc3n2C1, O=C(Nc1ccc2c(c1)OCO2)c1cc2cc(C3(O)CCN(CCCc4ccccc4)CC3)ccc2o1, CC(C)CN1CCC(O)(c2ccc3oc(C(=O)Nc4ccc5c(c4)OCO5)cc3c2)CC1, Clc1cccc(CSc2nc(Nc3ccc4c(c3)OCO4)c3ccccc3n2)c1, c1ccc2c(NC3CCCC3)nc(Nc3ccc4c(c3)OCO4)nc2c1, CCCc1ccc(OCCNC(=O)CCNC(=O)Nc2cccc(Cl)c2)cc1, CC(C)CNC(=O)c1ccc(OC2CCN(CC3CCCCC3)CC2)c(Cl)c1, CC(C)CN(CC(=O)Nc1cc(C(C)(C)C)nn1-c1ccccc1)C(=O)c1cc(Cl)cc(Cl)c1, O=C(Nc1ccc(-n2cnnn2)cc1)C1CCN(Cc2ccc(OC(F)F)cc2)CC1, CCC(C)OC(=O)C1=C(C)NC2=C(C(=O)CC(c3ccc(Cl)cc3)C2)C1c1ccccc1F (stereo unspecified), N#Cc1cc(Oc2ccc(-c3cnc4ccccc4n3)cc2)nc2ccccc12, COc1ccc(C2C(C(=O)Nc3cccc(OC)c3)c3ccccc3C(=O)N2C2CCCCC2)cc1 (stereo unspecified), CC[n+]1c(C=CC=C2N(C)c3ccccc3C2(C)C)n(-c2ccccc2)c2ccccc21, COc1ccc(NC(=O)NCc2cccn2Cc2ccc(F)cc2)cc1OC, Cn1nc(C(=O)N2CCCCCC2)c2c1CCC(NCC(C)(C)N1CCOCC1)C2 (stereo unspecified), C=C(Cl)CSc1nnc(CCNC(=O)c2ccc(C)cc2)n1-c1ccc(F)cc1, CCCc1nc2ccc(NC(=O)NCC)cc2c(=O)n1Cc1ccc(-c2ccccc2)cc1, CCc1nc2ccc(NC(=O)c3ccncc3)cc2c(=O)n1Cc1cccc(OC)c1, COc1cc(OC)cc(C(=O)N(CCCC(C)Nc2cc(OC)cc3cccnc23)Cc2ccc(Cl)cc2)c1 (stereo unspecified), COc1cc(C(=O)C=CNc2ccc(N(C)C)cc2)cc(OC)c1OC, CCC(Cc1cnc2nc(N)nc(N)c2n1)c1ccc(C(=O)N[C@@H](CCC(=O)O)C(=O)O)cc1 (stereo partly specified), CCCCCCc1cc2cc(-c3nc4ccccc4[nH]3)c(=Nc3ccccc3C)oc2cc1O, CC(C)(C)c1nn(-c2ccc(Cl)cc2)c2[nH]c(=O)c(CNCc3ccccc3)cc12, c1ccc2c(NCCNc3c4ccccc4nc4ccccc34)c3ccccc3nc2c1
